About 83,000 compounds went through this panel and 20% of them were active in at least one assay; those are over-represented in the sample as a whole.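 In brief: 96-well plates, 48 h treatment, single concentration, percent growth endpoint.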 The source made the active and inactive calls. How the source made its calls: active means growth percent below 10; inactive means the rest.
Experiments:
Assay in all cases: NCI-60 one-dose screen, 48 h (100 = growth as untreated, 0 = no growth, -100 = all killed)
[1] = tested on: NCI-H23 lung; conditions: 10 µM unless noted
[2] = tested on: NCI-H226 lung; conditions: 10 µM unless noted
[3] = tested on: NCI-H322M lung; conditions: 10 µM unless noted
[4] = tested on: NCI-H460 lung; conditions: 10 µM unless noted
[5] = tested on: HOP-92 NSCLC; conditions: 10 µM
[6] = tested on: NCI-H522 lung; conditions: 10 µM
[7] = tested on: A549/ATCC NSCLC; conditions: 10 µM unless noted
[8] = tested on: 786-0 renal; conditions: 10 µM unless noted
[9] = tested on: COLO 205 colon; conditions: 10 µM unless noted
[10] = tested on: DU-145 prostate; conditions: 10 µM unless noted
[11] = tested on: K-562 leukemia; conditions: 10 µM unless noted
[12] = tested on: MALME-3M melanoma; conditions: 10 µM unless noted
[13] = tested on: MDA-MB-231 breast; conditions: 10 µM unless noted
[14] = tested on: RXF 393 renal; conditions: 10 µM unless noted
[15] = tested on: SF-268 CNS; conditions: 10 µM unless noted
[16] = tested on: SF-295 CNS; conditions: 10 µM unless noted
[17] = tested on: SF-539 CNS; conditions: 10 µM unless noted
[18] = tested on: UACC-257 melanoma; conditions: 10 µM unless noted
[19] = tested on: M14 melanoma; conditions: 10 µM unless noted

Measured: growth

C/C(=N\Nc1ccc(Cl)cn1)c1ccccn1
active: [2] -8.37% | [3] 9.31% | [4] 0.782% | [6] 6.6% | [7] 6.73% | [8] 8.74% | [9] 9.59% | [11] 5.63% | [12] 2.78% | [16] -1.75% | [17] -14% | [18] -11.4% | [19] 2.33%
inactive: [1] 11.6% | [5] 29% | [10] 18.2% | [13] 31% | [14] 19.4% | [15] 11.9%

CC(O)C(N)=O (configuration not stated)
inactive: [1] 95.6% | [2] 102% | [3] 108% | [4] 105% | [5] 101% | [6] 102% | [7] 109% | [8] 98.8% | [9] 104% | [10] 109% | [11] 101% | [12] 105% | [13] 114% | [14] 107% | [15] 103% | [16] 95% | [17] 94.7% | [18] 112% | [19] 97.9%

Cc1ccc([C@@H]2C[C@H](O)Cc3ccccc3N2)s1
inactive: [1] 90.7% | [2] 124% | [3] 110% | [4] 101% | [5] 78.8% | [6] 117% | [7] 104% | [8] 114% | [9] 98.8% | [10] 111% | [11] 101% | [12] 104% | [13] 102% | [14] 126% | [15] 106% | [16] 107% | [17] 97.4% | [18] 100% | [19] 125%

COC(=O)c1ccc2[nH]c(O)c(C(=Nc3ccc(N(C)C(=O)CN4CCN(C)CC4)cc3)c3ccc(OC)cc3)c2c1
inactive: [1] 28.1% | [2] 25.8% | [3] 38% | [4] 14.8% | [5] 38% | [6] 17.4% | [7] 16% | [8] 21.7% | [10] 21.1% | [13] 23.6% | [15] 21.3% | [16] 37.6% | [18] 48.9% | [19] 14.3%
active: [9] 0.878% | [11] 4.93% | [12] 6.81% | [14] -24.8% | [17] -0.308%

COC1NC(Cl)=C(C#N)C(C#N)(C#N)C1(C)C (configuration not stated)
active: [14] 3.25%
inactive: [1] 108% | [2] 108% | [3] 121% | [4] 114% | [5] 97.2% | [6] 104% | [7] 109% | [8] 87.2% | [9] 124% | [10] 94.2% | [11] 77.1% | [12] 146% | [13] 88.6% | [15] 122% | [16] 115% | [17] 92.3% | [18] 102% | [19] 59.1%

COc1ccc(CN2C(=O)/C(=C\C(=O)c3ccc(OCCN4CCCC4)cc3)c3ccccc32)cc1
active: [11] -25.9%
inactive: [1] 83.8% | [2] 87.8% | [3] 97.6% | [4] 94.4% | [5] 54.4% | [6] 31.9% | [7] 97.2% | [8] 85.7% | [9] 83.9% | [10] 71.9% | [13] 93% | [14] 65.2% | [15] 84.3% | [16] 93.9% | [17] 86.6% | [18] 105% | [19] 79.6%

COc1ccc(/C=C(/C(=O)N2CCCCC2)c2cc(OC)c(OC)c(OC)c2)cc1
active: [6] -24.2% | [9] -14.6% | [10] 9.17% | [14] -1.64% | [17] -10.5% | [19] -6.93%
inactive: [1] 36.3% | [2] 94.8% | [3] 45.2% | [4] 11.6% | [5] 45.5% | [7] 34.9% | [8] 23.5% | [11] 11% | [13] 41.5% | [15] 50.1% | [16] 14.1% | [18] 75%

COc1ccc(C2=C/C(=C\c3ccc(Cl)cc3)C(=O)NN2C(=S)NN)cc1
inactive: [1] 92.5% | [2] 87.6% | [3] 102% | [4] 102% | [5] 74% | [6] 83.9% | [7] 101% | [8] 104% | [9] 114% | [10] 108% | [11] 93.9% | [13] 96.1% | [14] 105% | [15] 95.8% | [16] 96.3% | [17] 111% | [18] 104% | [19] 99.5%

CCCCCCCCCCCCCCCCCC1=NCCN1CS(=O)(=O)O
inactive: [1] 87.5% | [2] 87.5% | [3] 15.5% | [5] 38.5% | [6] 84.5% | [8] 74.5% | [9] 29.2% | [10] 33.7% | [14] 69.9% | [16] 74.6% | [17] 61.2% | [18] 91.8% | [19] 34.6%
active: [4] -79.1% | [7] -8.05% | [11] -10.9% | [13] -15.8% | [15] -24.5%

— PubChem BioAssay (NCI)
